Measured values taken from the supplement of paper PMC8728848.
This is one part of a sample in which the strongest signals are shown more often than they occur.

Columns and labels:
Assay in all cases: glycan array binding signal (z-score within array); higher = stronger binding
Conditions in all cases: glycan notation: IUPAC condensed, linker removed
Fuc(a1-2)Gal(b1-4)GlcNAc = biological target: Fuc(a1-2)Gal(b1-4)GlcNAc
Outline: (§1)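 Arrays were curated from the Consortium for Functional Glycomics database, 3228 in total, and kept only where the protein sequence was available. Binding is expressed as a within-array Z-score. This score was averaged across arrays of the same protein sequence at different concentrations or buffers and across linkers, and negative values can be read as non-binding.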

[1] = biological target: Fuc(a1-2)Gal(b1-4)GlcNAc(b1-2)Man(a1-3)[Fuc(a1-2)Gal(b1-4)GlcNAc(b1-2)Man(a1-6)]Man(b1-4)GlcNAc(b1-4)[Fuc(a1-6)]GlcNAc
Outline: as §1

[2] = biological target: Fuc(a1-2)Gal6S(b1-3)GlcNAc
Outline: as §1

[3] = biological target: Fuc(a1-2)Gal6S(b1-3)GlcNAc6S
Outline: as §1

Fuc(a1-2)[Gal(a1-3)]Gal = biological target: Fuc(a1-2)[Gal(a1-3)]Gal
Outline: as §1

[4] = biological target: Fuc(a1-2)[Gal(a1-3)]Gal(b1-3)GlcNAc
Outline: as §1

[5] = biological target: Fuc(a1-2)[Gal(a1-3)]Gal(b1-3)GlcNAc(b1-2)Man(a1-3)[Fuc(a1-2)[Gal(a1-3)]Gal(b1-3)GlcNAc(b1-2)Man(a1-6)]Man(b1-4)GlcNAc(b1-4)[Fuc(a1-6)]GlcNAc
Outline: as §1

[6] = biological target: Fuc(a1-2)[Gal(a1-3)]Gal(b1-4)GlcNAc(b1-6)GalNAc
Outline: as §1

[7] = biological target: Fuc(a1-2)[GalNAc(a1-3)]Gal(b1-3)GlcNAc(b1-2)Man(a1-3)[Fuc(a1-2)[GalNAc(a1-3)]Gal(b1-3)GlcNAc(b1-2)Man(a1-6)]Man(b1-4)GlcNAc(b1-4)[Fuc(a1-6)]GlcNAc
Outline: as §1

[8] = biological target: Fuc(a1-2)[GalNAc(a1-4)]Gal(b1-4)GlcNAc
Outline: as §1

[9] = biological target: Fuc(a1-3)[Gal(b1-4)]GlcNAc
Outline: as §1

[10] = biological target: Fuc(a1-3)[Gal(b1-4)]GlcNAc(b1-6)GalNAc
Outline: as §1

Gal(a1-3)Gal(b1-3)GlcNAc = biological target: Gal(a1-3)Gal(b1-3)GlcNAc
Outline: as §1

[11] = biological target: Gal(a1-3)Gal(b1-3)GlcNAc(b1-2)Man
Outline: as §1

[12] = biological target: Gal(a1-3)Gal(b1-3)GlcNAc(b1-2)Man(a1-3)[Gal(a1-3)Gal(b1-3)GlcNAc(b1-2)Man(a1-6)]Man(b1-4)GlcNAc(b1-4)GlcNAc
Outline: as §1

[13] = biological target: Gal(a1-3)Gal(b1-3)GlcNAc(b1-3)GalNAc
Outline: as §1

[14] = biological target: Gal(a1-3)Gal(b1-4)GlcNAc(b1-2)Man(a1-3)[Gal(a1-3)Gal(b1-4)GlcNAc(b1-2)Man(a1-6)]Man(b1-4)GlcNAc(b1-4)GlcNAc
Outline: as §1

[15] = biological target: Gal(a1-3)Gal(b1-4)[Fuc(a1-3)]GlcNAc
Outline: as §1

Gal(a1-3)GalNAc = biological target: Gal(a1-3)GalNAc
Outline: as §1

[16] = biological target: Gal(a1-3)[Gal(a1-4)]Gal(b1-4)GlcNAc
Outline: as §1

Gal(b1-3)GalNAc(b1-3)Gal = biological target: Gal(b1-3)GalNAc(b1-3)Gal
Outline: as §1

[17] = biological target: Gal(b1-3)GlcNAc(b1-2)Man(a1-3)[Gal(b1-3)GlcNAc(b1-2)Man(a1-6)]Man(b1-4)GlcNAc(b1-4)[Fuc(a1-6)]GlcNAc
Outline: as §1

[18] = biological target: Gal(b1-3)GlcNAc(b1-3)Gal(b1-4)GlcNAc(b1-2)[Gal(b1-3)GlcNAc(b1-3)Gal(b1-4)GlcNAc(b1-6)]Man(a1-6)[Gal(b1-3)GlcNAc(b1-3)Gal(b1-4)GlcNAc(b1-2)Man(a1-3)]Man(b1-4)GlcNAc(b1-4)[Fuc(a1-6)]GlcNAc
Outline: as §1

Gal(b1-3)GlcNAc6S = biological target: Gal(b1-3)GlcNAc6S
Outline: as §1

[19] = biological target: Gal(b1-3)[Fuc(a1-4)]GlcNAc
Outline: as §1

[20] = biological target: Gal(b1-3)[Fuc(a1-4)]GlcNAc(b1-6)GalNAc
Outline: as §1

Gal(b1-4)GlcNAc(b1-2)Man = biological target: Gal(b1-4)GlcNAc(b1-2)Man
Outline: as §1

[21] = biological target: Gal(b1-4)GlcNAc(b1-2)[Gal(b1-4)GlcNAc(b1-4)]Man(a1-3)[GlcNAc(b1-4)][Gal(b1-4)GlcNAc(b1-2)[Gal(b1-4)GlcNAc(b1-6)]Man(a1-6)]Man(b1-4)GlcNAc(b1-4)GlcNAc
Outline: as §1

[22] = biological target: Gal(b1-4)GlcNAc(b1-3)Gal(b1-4)GlcNAc
Outline: as §1

[23] = biological target: Gal(b1-4)GlcNAc(b1-6)Gal(b1-4)GlcNAc
Outline: as §1

Gal3S(b1-4)Glc = biological target: Gal3S(b1-4)Glc
Outline: as §1

B1: FimA-N2 (Actinomyces oris) (protein)
chain: MHHHHHHSSGVDLGTENLYFQSNAWIYDVNVYPKNEAIDVDKTIQAQKLNGYGVGSLIKFPVESTAPTLDAKSFYKYFQLKDTLDERLSEVTATDVSLEGTPLQPTDYKVETKQQTVTVTFTAEGLKKIKAAPGKKVSAVFQGKVTKAGNGAITNRAQVISDTLYAEQPPTPETPPTDPENPPTSDEVISRWGDLSIKKVDTHQQGQTKA
For B1, the “glycan array binding signal (z-score)” value (Fuc(a1-2)Gal(b1-4)GlcNAc) was 0.416, the “glycan array binding signal (z-score)” value [1] was 2.43 and the “glycan array binding signal (z-score)” value [2] was 1.35. For the same binder, the “glycan array binding signal (z-score)” value [3] was 3.98, the “glycan array binding signal (z-score)” value (Fuc(a1-2)[Gal(a1-3)]Gal) was 1.78 and the “glycan array binding signal (z-score)” value [4] was -0.75. For the same binder, the “glycan array binding signal (z-score)” value [5] was -0.838, the “glycan array binding signal (z-score)” value [6] was 2.61 and the “glycan array binding signal (z-score)” value [7] was -0.909. The “glycan array binding signal (z-score)” value [8] was 0.482, the “glycan array binding signal (z-score)” value [9] was -0.144 and the “glycan array binding signal (z-score)” value [10] was -0.225. The “glycan array binding signal (z-score)” value (Gal(a1-3)Gal(b1-3)GlcNAc) was 1.02, the “glycan array binding signal (z-score)” value [11] was 2.25 and the “glycan array binding signal (z-score)” value [12] was 0.101. The “glycan array binding signal (z-score)” value [13] was -0.826, the “glycan array binding signal (z-score)” value [14] was -1.06 and the “glycan array binding signal (z-score)” value [15] was -1.47. The “glycan array binding signal (z-score)” value (Gal(a1-3)GalNAc) was -0.66, the “glycan array binding signal (z-score)” value [16] was 2.77 and the “glycan array binding signal (z-score)” value (Gal(b1-3)GalNAc(b1-3)Gal) was -0.678. The “glycan array binding signal (z-score)” value [17] was 2.23, the “glycan array binding signal (z-score)” value [18] was 3.71 and the “glycan array binding signal (z-score)” value (Gal(b1-3)GlcNAc6S) was -0.106. The “glycan array binding signal (z-score)” value [19] was 0.004, the “glycan array binding signal (z-score)” value [20] was -0.651 and the “glycan array binding signal (z-score)” value (Gal(b1-4)GlcNAc(b1-2)Man) was -0.413. The “glycan array binding signal (z-score)” value [21] was -0.356, the “glycan array binding signal (z-score)” value [22] was 1.55 and the “glycan array binding signal (z-score)” value [23] was -0.5. The “glycan array binding signal (z-score)” value (Gal3S(b1-4)Glc) was 0.216.
